In PubChem BioAssay:
Calls of active or inactive are those of the source.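 How the source made its calls, unless noted: active means compounds killing one labelled cell type while sparing the other, by normalised counts and ratio limits, not self-fluorescent; inactive means the rest.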

Key:
[1] = EMT-state selective cytotoxicity in co-culture – imaging, PC-3E GFP, TEM4-18 mCherry, primary screen (AID 1345086); details: PC-3E GFP / TEM4-18 mCherry co-culture, imaging cell counts, at 1 µM; for red/green cell ratio (normalised): actives lie on both sides, counts scaled to control wells, 1 = unselective;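 on all read-outs here: cells exposed to compound for 72 h before imaging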;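 on red/green cell ratio (normalised): normalised mesenchymal count divided by normalised epithelial count so high means epithelial killing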
[2] = target: Mitogen-activated protein kinase 7 (Homo sapiens) (UniProt Q13164); experiment: Gal4-ERK5 driven luciferase induction – cell-based, HTS, primary screen (AID 1508626;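 active means luciferase signal above three times the same-plate solvent-only control wells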;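 further: luciferase driven by Gal4-ERK5 fusion binding five Gal4 sites before minimal TATA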); details: HeLa Gal4-ERK5 transactivation, 18 h, at 5 µM, stronger effect = higher value
[3] = blockers of polyQ-driven CASP3 activation – cell-based (AID 1583); details: polyglutamine-induced caspase-3 activation, cell assay; stronger effect = higher value;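 tested at 10 µM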
[4] = yeast 75Q aggregation reduction – 75Q-TubU reporter (AID 1593); details: Yeast 75Q polyglutamine aggregation reporter
[5] = P. berghei load reduction in hepatocytes – cell-based, HepG2, luciferase luminescence, HepG2 viability, primary screen (AID 624349; in the data active means parasite load remaining mostly below about 12%, no sharp cut-off; inactive means mostly above about 10%;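 further: 100% = mean of DMSO negative control wells on the same plate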); details: P. berghei liver stage in HepG2, luciferase luminescence, concentration not given here; parasite load remaining: stronger effect = lower value; viability: measured here: HepG2 viability without parasites
[6] = measured here: epithelial PC-3E GFP cell survival
[7] = measured here: mesenchymal TEM4-18 mCherry cell survival

Sequence of Mitogen-activated protein kinase 7 (Homo sapiens) (Q13164 whole entry, looked up, the tested form may be a part): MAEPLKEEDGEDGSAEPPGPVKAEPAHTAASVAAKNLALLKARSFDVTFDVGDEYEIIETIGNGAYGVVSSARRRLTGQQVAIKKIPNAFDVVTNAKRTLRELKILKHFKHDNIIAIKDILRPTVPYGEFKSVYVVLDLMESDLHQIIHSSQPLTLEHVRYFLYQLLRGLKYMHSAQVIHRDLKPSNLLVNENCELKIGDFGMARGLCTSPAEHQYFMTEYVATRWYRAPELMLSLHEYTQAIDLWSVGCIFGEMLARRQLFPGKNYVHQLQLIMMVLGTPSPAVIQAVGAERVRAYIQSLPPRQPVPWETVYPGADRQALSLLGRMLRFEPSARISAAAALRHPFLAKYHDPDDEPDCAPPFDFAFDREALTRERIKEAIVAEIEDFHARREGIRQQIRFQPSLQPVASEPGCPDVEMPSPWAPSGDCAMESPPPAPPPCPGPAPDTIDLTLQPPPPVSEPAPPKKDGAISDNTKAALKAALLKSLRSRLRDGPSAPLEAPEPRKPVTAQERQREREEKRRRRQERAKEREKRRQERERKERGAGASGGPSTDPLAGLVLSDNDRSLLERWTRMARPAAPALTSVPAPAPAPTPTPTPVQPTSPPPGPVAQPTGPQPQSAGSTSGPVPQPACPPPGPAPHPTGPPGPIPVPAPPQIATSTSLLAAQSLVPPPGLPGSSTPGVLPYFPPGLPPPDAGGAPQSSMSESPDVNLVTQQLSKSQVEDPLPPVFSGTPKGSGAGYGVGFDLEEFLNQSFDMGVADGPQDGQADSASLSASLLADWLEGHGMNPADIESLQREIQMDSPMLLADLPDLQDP

SMILES	red/green cell ratio (normalised) [1]	normalised cell number [1, 6]	normalised cell number [1, 7]	luciferase signal [2]	inhibition [3]	score [4]	parasite load remaining [5]	viability [5]
O=C(NC1CCCCC1)NC1CCCCC1	0.92 (inactive)	1.15	1.06	60 AU (inactive)				
COc1ccc2c(c1)OCC(Cc1ccc(O)c(OC)c1)C2=O (stereo not drawn)	0.93 (inactive)	1.04	0.96	84 AU (inactive)				
CC(=O)OC/C=C(\C)CC/C=C(\C)CC/C=C(\C)CC/C=C(\C)CC/C=C(\C)CC/C=C(\C)CC/C=C(\C)CC/C=C(\C)CCC=C(C)C	0.99 (inactive)	1.05	1.04	84 AU (inactive)				
CN(C)CC(=O)OC[C@@H](O)[C@@H](O)[C@H](O)[C@@H](O)C(=O)O	1.02 (inactive)	1.08	1.1	36 AU (inactive)				
Cc1cc(O)c(C=O)c2c1C(=O)Oc1c(COC(=O)/C=C/C(=O)O)c(O)c(C(=O)O)c(C)c1O2	1.12 (inactive)	1.12	1.25	16 AU (inactive)				
COc1ccc(-c2coc3cc(O)ccc3c2=O)c(OC)c1	1.02 (inactive)	1.07	1.08	60 AU (inactive)				
COc1ccc2c(c1)O[C@H]1c3ccc(OC)cc3OC[C@@H]21	1.06 (inactive)	1	1.07	68 AU (inactive)				
COc1ccc([C@H]2COc3c(ccc(O)c3OC)C2)c(OC)c1O	0.9 (inactive)	0.99	0.9	60 AU (inactive)				
C=C[C@@H](C1=CC(=O)C(OC)=C(OC)C1=O)c1ccccc1	0.99 (inactive)	1.04	1.04	136 AU (inactive)				
CC(=O)OCC(OC(C)=O)C(OC(C)=O)C(OC(C)=O)C(OC(C)=O)C(COC(C)=O)OC(C)=O (stereo not drawn)	1.06 (inactive)	0.99	1.05	80 AU (inactive)				
CC(C)(N=NC(C)(C)C(=N)N)C(=N)N	1.04 (inactive)	1.17	1.22	20 AU (inactive)				
CC[C@@H](C(=O)[C@@H](C)[C@@H](O)[C@H](C)[C@@H]1O[C@@H]([C@@H](CC)C(=O)O)CC[C@@H]1C)[C@H]1OC2(C=C[C@@H](O)[C@]3(CC[C@@](C)([C@H]4CC[C@](O)(CC)[C@H](C)O4)O3)O2)[C@H](C)C[C@@H]1C (stereo partly drawn)	0.65 (active)	0.55	0.36	36 AU (inactive)	40.3%	0.53	-5.04% (inactive)	82%
C[C@@H]1O[C@@H](O[C@H]2[C@H](Oc3cc(O)c4c(=O)cc(-c5ccc(O)cc5)oc4c3)O[C@H](CO)[C@@H](O)[C@@H]2O)[C@H](O)[C@H](O)[C@H]1O	1.02 (inactive)	0.87	0.89	56 AU (inactive)				
CC(=O)O[C@@H]1CC[C@@]2(C)C(CC[C@]3(C)C2CC=C2C4CC(C)(C)CC[C@]4(C(=O)O)CC[C@]23C)C1(C)C (stereo partly drawn)	0.84 (inactive)	1.04	0.87	44 AU (inactive)				
O=C(/C=C/c1ccccc1)c1ccc(O)cc1O	0.95 (inactive)	1.05	1	52 AU (inactive)				
OC[C@H]1O[C@@H](O[C@H]2[C@H](O)[C@@H](O)[C@@H](O)O[C@@H]2CO)[C@H](O)[C@@H](O)[C@@H]1O	1.17 (inactive)	0.89	1.04	32 AU (inactive)				
CC(CCC(=O)O)[C@H]1CCC2C3C[C@H](O)[C@@H]4C[C@H](O)CC[C@]4(C)C3CC[C@@]21C (stereo partly drawn)	0.83 (inactive)	1.24	1.03	60 AU (inactive)				
C[C@]12CCC3c4ccc(OC(=O)c5ccccc5)cc4CCC3C1CCC2=O (stereo partly drawn)	0.85 (inactive)	1.24	1.05	40 AU (inactive)				
CC(=O)O[C@@H]1CC2C(C)(C)[C@H](O)C=C[C@]2(C)C2CC[C@@]3(C)[C@H](c4ccoc4)OC(=O)C4OC43[C@@]21C (stereo partly drawn)	1.02 (inactive)	1.17	1.19	56 AU (inactive)				
O=C(/C=C/c1ccc(O)cc1)c1ccccc1O	0.93 (inactive)	1.02	0.94	96 AU (inactive)				
S=c1ccss1	1.04 (inactive)	1.15	1.2	52 AU (inactive)				
COc1cc(O)c(C(=O)/C=C/c2ccc(O)c(OC)c2)c(OC)c1	0.93 (inactive)	1.1	1.02	60 AU (inactive)				
CC(=O)O[C@H]1C[C@@H](O)C(C)(C)C2C[C@@H](OC(C)=O)[C@]3(C)C(CC[C@@]4(C)[C@H](c5ccoc5)OC(=O)C5OC543)[C@]21C (stereo partly drawn)	0.84 (inactive)	0.84	0.7	40 AU (inactive)				
O=C(O)c1cc(=O)c(O)c2c(O)c(O)c(O)cc2c1	0.85 (inactive)	1.11	0.94	100 AU (inactive)				
O=S(=O)(O)c1cc(N=C=S)ccc1/C=C/c1ccc(N=C=S)cc1S(=O)(=O)O	0.86 (inactive)	1.29	1.11	52 AU (inactive)				
CCCCC(=O)O[C@]1(C(=O)CO)[C@@H](C)CC2C3CCC4=CC(=O)C=C[C@]4(C)[C@@]3(F)C(O)C[C@@]21C (stereo partly drawn)	1.42 (inactive)	0.8	1.14				94.9% (inactive)	71%
C[C@@H]1CC[C@@]2(OC1)OC1CC3C4CC=C5C[C@@H](O)CC[C@]5(C)C4CC[C@]3(C)C1[C@@H]2C (stereo partly drawn)	1.13 (inactive)	1.02	1.16				131% (inactive)	91.4%
CC(=O)OCC(=O)[C@@]1(O)[C@H](C)CC2C3CCC4=CC(=O)C=C[C@]4(C)[C@@]3(F)[C@@H](O)C[C@@]21C (stereo partly drawn)	1.26 (inactive)	1.37	1.74		52.6%	0.99	140% (inactive)	73.1%
CC(=O)Oc1ccc2c(c1)CCC1C2CC[C@@]2(C)C1CC[C@@H]2OC(C)=O (stereo partly drawn)	0.86 (inactive)	1.29	1.12		10.6%	-0.45	102% (inactive)	70.5%
CC(C)CC(NC(=O)CCN)C(=O)O (stereo not drawn)	1.07 (inactive)	1.22	1.31		1.74%	1.04		
